Measured values from PubChem BioAssay (NCI).
Compounds without any hit were thinned out: in the full panel of roughly 79,000, 15% have a hit. Values without a mark were called inactive. The source made the active and inactive calls. Rule as the data show it: active = growth inhibition above about 70%; inactive = the rest. Where a SMILES comes first, the peptide text is derived from it. The star is where a group is joined. Boc = CC(C)(C)OC(=O)*; OBn = c1ccc(CO*)cc1; Bn = c1ccc(C*)cc1

Tests used:
[1] = NCI Yeast Anticancer Drug Screen. Data for the rad50 strain (AID 155);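 also: 0% = growth of vehicle-only cultures of the same strain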; conditions: S. cerevisiae rad50 strain growth inhibition, active compounds read high
Outline: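 Relative growth inhibition (compound vs vehicle) was measured in yeast with a defined repair-gene alteration.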

[2] = NCI Yeast Anticancer Drug Screen. Data for the mec2-1 strain (AID 157); conditions: S. cerevisiae mec2-1 strain, active compounds read high
Outline: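 Growth inhibition is read against vehicle-treated controls after compound exposure of the mec2-1 yeast strain, which is defective in DNA damage repair or cell cycle control.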

[3] = NCI Yeast Anticancer Drug Screen. Data for the sgs1 mgt1 strain (AID 161);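 also: 0% = growth of cultures given vehicle only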; conditions: S. cerevisiae sgs1 mgt1 strain, active compounds read high
Outline: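 Growth of a repair-deficient yeast mutant was monitored after compound treatment and expressed as inhibition relative to vehicle-treated cultures.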

[4] = NCI Yeast Anticancer Drug Screen. Data for the cln2 rad14 strain (AID 165);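 also: 0% = growth equal to vehicle treated cultures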; conditions: S. cerevisiae cln2 rad14 strain, active compounds read high
Outline: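 Growth inhibition, relative to vehicle-treated controls, is the read-out. The test organism is a yeast strain with defined genetic alterations, cln2 rad14.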

[5] = NCI Yeast Anticancer Drug Screen. Data for the bub3 strain (AID 167); conditions: S. cerevisiae bub3 mutant strain, active compounds read high
Outline: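 Screening used yeast with an engineered genetic alteration affecting cell cycle control. Compound-exposed cultures were compared with vehicle cultures, and reduced growth was taken as inhibition.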

[6] = NCI Yeast Anticancer Drug Screen. Data for the mlh1 rad18 strain (AID 175); conditions: S. cerevisiae mlh1 rad18 strain growth inhibition, active compounds read high
Outline: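 Cells of a genetically altered yeast strain, deficient in DNA damage repair, were treated with compound. Their growth was then compared with that of vehicle-treated cultures to give inhibition.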

[7] = at 5.0 µM (retest, dose inferred, filed as 0.5)
[8] = at 50.0 µM (retest, dose inferred, filed as 5.0)

Row | SMILES | growth inhibition [1, 7] [%] | growth inhibition [1, 8] | growth inhibition ([1]; at 50.0 µM) | growth inhibition [2, 7] | growth inhibition [2, 8] | growth inhibition ([2]; at 50.0 µM) | growth inhibition [3, 7] [%] | growth inhibition [3, 8] | growth inhibition ([3]; at 50.0 µM) | growth inhibition [4, 7] [%] | growth inhibition [4, 8] | growth inhibition ([4]; at 50.0 µM) | growth inhibition [5, 7] [%] | growth inhibition [5, 8] | growth inhibition ([5]; at 50.0 µM) | growth inhibition [6, 7] | growth inhibition [6, 8] | growth inhibition ([6]; at 50.0 µM)
1 | CCCCCCCCCCCCCCCCCC(=O)OCC(COC(=O)CCCN)OC(=O)CCCN (stereo unspecified) | 18 | 99% (active) | 98.7% (active) | 9% | 99% (active) | 97.5% (active) | 3 | 99% (active) | 98% (active) | 5 | 96% (active) | 69% | 5 | 99% (active) | 98.6% (active) | 32% | 99% (active) | 97.5% (active)
2 | CC(C)CC(NC(=O)C(Cc1ccccc1)NC(=O)C(COCc1ccccc1)NC(=O)OC(C)(C)C)C(=O)OCc1ccccc1 (stereo not drawn) (Boc-Ser(Bn)-Phe-Leu-OBn; configuration not given here) | 16 | 13% | 16.8% | 22% | 15% | 2.6% | -15 | -29% | 17.2% | -3 | 7% | 16.2% | -4 | -7% | 25.4% | 26% | 15% | 24.3%
3 | COc1cnn(-c2ccccc2)c(=O)c1SCc1ccc(Cl)c(Cl)c1 | -3 | 7% | 42.5% | -3% | 33% | 7.95% | 1 | 62% | 71.2% (active) | -6 | 23% | 49.9% | 2 | 51% | 53% | -4% | 25% | 37.4%
4 | CSC(SC)(C(=O)O)c1cc(-c2c(Cl)cccc2Cl)no1 | 3 | 27% | 39% | 2% | 42% | 44% | 7 | 48% | 95.5% (active) | -1 | -5% | 17.1% | 13 | 73% (active) | 51.6% | 0% | 36% | 84.4% (active)
5 | CN(C)c1ccc(C(c2cc3c(cc2O)OCO3)N2CCCCC2)cc1 (stereo unspecified) | 3 | 86% (active) | 99.3% (active) | -4% | 98% (active) | 99.5% (active) | 8 | 88% (active) | 99.5% (active) | -1 | 70% (active) | 98.3% (active) | -5 | 97% (active) | 99.3% (active) | -8% | 97% (active) | 99.3% (active)
6 | O=C(Cn1cnc2ccc([N+](=O)[O-])cc21)N1CCN(c2ccccc2)CC1 | -2 | -7% | 10.3% | 4% | 8% | 19.6% | -25 | 2% | 12.1% | 7 | -5% | -53.6% | 10 | 7% | -15.4% | -9% | -22% | 0.6%
7 | COC(=O)C1CCC(c2ccccc2)CC1C(=O)OC (stereo unspecified) | 2 | 10% | 24.9% | 0% | 6% | 20.9% | 1 | 12% | 33% | 5 | 12% | 24% | 25 | 31% | 71.2% (active) | -3% | 9% | 28.6%
8 | COc1ccccc1NC(=O)CC(=O)N1N=C(C)C(N=Nc2ccc(C(=O)O)cc2)C1=O (stereo unspecified) | 2 | -1% | 0% | 0% | -2% | -4% | -4 | -20% | 2.65% | -2 | 7% | 27.9% | 1 | 16% | -1.05% | 1% | 1% | 2.3%
9 | O=CNc1ccc2c(c1)Cc1cc(NC=O)ccc1-2 | -4 | 81% (active) | 91% (active) | -3% | 25% | 34.5% | 18 | 82% (active) | 91.4% (active) | -34 | 10% | -6.85% | 2 | -9% | 7.8% | 14% | 79% (active) | 74.2% (active)
10 | C=C/C=C/CC=C | -151 | 38% | 34.2% | -48% | -41% | 1.2% | -62 | -38% | 6.6% | -45 | -50% | 85.3% (active) | -60 | -46% | 21.4% | -120% | -90% | 59.9%
11 | COc1ccc(C2C3=C(CCCC3=O)Oc3cc4c(cc32)OCO4)cc1 (stereo unspecified) | 2 | 68% | 98% (active) | 5% | 76% (active) | 96.7% (active) | -6 | 64% | 97.3% (active) | 22 | 67% | 96.3% (active) | -2 | 79% (active) | 95.9% (active) | 0% | 91% (active) | 98.2% (active)
12 | Cc1c2c(c(O)c3c(O)cccc13)C(=O)C1(O)C(=O)C(C(N)=O)C(O)C(N(C)C)C1C2 (stereo unspecified) | 27 | 99% (active) | 65.7% | 82% (active) | 100% (active) | 99.2% (active) | -90 | 100% (active) | 58% | 66 | 99% (active) | 98.7% (active) | 61 | 99% (active) | 98.6% (active) | 70% (active) | 99% (active) | 99.1% (active)
